# SARS PLP yeast = qHTS of Yeast-based Assay for SARS-CoV PLP. S. cerevisiae expressing SARS-CoV PLpro, growth rescue. Potency, µM (titrated, usually from 32.9 µM), for inactives: top-dose activity, positive = growth rescue, hits mostly activators. hit rate 0.19% among 330,000. AID 485353, 2010; calls by dose curve; further: potency means the concentration at half of the fitted maximal effect; 0% is about no effect; nearly all actives have a fitted effect of over 55% in size
# Pf growth 48h = Primary qHTS for delayed death inhibitors of the malarial parasite plastid, 48 hour incubation; P. falciparum luciferase growth in erythrocytes, 48 h; Potency, µM (top dose mostly 28.7 µM), for the others: at the highest dose activity change, negative = inhibition, hits mostly inhibitors; hit rate 5.9% among 310,000; AID 504832, 2011; further: potency means the concentration at half of the fitted maximal effect; on the % scale 0 is the no-effect control and ±100 the full control effect
#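 Here the parasites carry a stable luciferase gene and grow inside erythrocytes in Albumax-based RPMI medium with compound for one erythrocytic cycle. Activity is scored as loss of luminescent signal.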
# Sm TGR inh = qHTS Assay for the Inhibitors of Schistosoma Mansoni Peroxiredoxins; Potency, µM (top dose mostly 114 µM), for inactives: top-dose activity change, negative = inhibition, actives largely listed as inhibitors; hit rate 3% among 360,000; Schistosoma mansoni thioredoxin glutathione reductase (TGR), Q962Y6; AID 485364, 2010; purified TGR, DTNB reduction, TNB absorbance 405 nm; further: potency means the concentration at half of the fitted maximal effect; on the % scale 0 is the no-effect control and ±100 the full control effect; nearly all actives have a fitted effect of over 60% in size
#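 First, TGR (20 nM dispensed) and NADPH were mixed with compound. Second, a 15 min room-temperature incubation followed. Third, further NADPH and then DTNB were added to start the reaction. Finally, TNB absorbance was monitored kinetically.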
# HCMV antiviral = qHTS Assay for inhibitors of the human cytomegalovirus (HCMV). HFF cells, HCMV-luciferase reporter, 72 h; active compounds read low. activity change, negative = inhibition, % at 57.5 µM. hit rate 4.5% among 410,000; in the data active means activity change below about -60%; inconclusive means no clear call, values can overlap the other calls; inactive means above about -39%; further: on the % scale 0 is the no-effect control and ±100 the full control effect
#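 Luciferase read-out from HCMV-luciferase-infected HFFs (MOI 1 PFU/cell) 72 h post infection at 37C; compounds added after 16 h cell attachment; activity normalized between buffer-only basal and Salinomycin (10uM) inhibitor controls.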
# HCV inhibitor = qHTS Assay for Inhibitors of Hepatitis C Virus (HCV). AID 651820, 2012. Huh7.5.1 HCVcc-Cre infection, luciferase reporter, 44 h. hit rate 3.4% among 340,000. Potency, µM (titrated, usually from 41.8 µM), for the others: top-dose activity change, negative = inhibition, most hits filed as inhibitors; further: potency means the concentration at half of the fitted maximal effect; on the % scale 0 is the no-effect control and ±100 the full control effect
#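 Infectious HCV cell culture screen: compound-treated cells (1,000/well, pre-plated 4 h) are infected with HCVcc-Cre at roughly 0.5 moi and grown 44 h. Infection is quantified by luciferase signal after 15 min substrate incubation at room temperature.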
# Pf growth 96h = Primary qHTS for delayed death inhibitors of the malarial parasite plastid, 96 hour incubation; P. falciparum luciferase reporter growth, 96 h; Potency, µM (series often up to 28.7 µM), for inactives: top-dose activity change, negative = inhibition, usual class: inhibitors; hit rate 6.9% among 320,000; AID 504834, 2011; further: potency means the concentration at half of the fitted maximal effect; on the % scale 0 is the no-effect control and ±100 the full control effect
#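 Infected RBCs, 2% Hct / 0.05% parasitemia final; luciferase-reporter P. falciparum; cpd 96 h, 37 C, 5% CO2; luciferase detection reagent; luminescence.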
# HCV confirm = qHTS Assay for Inhibitors of Hepatitis C Virus (HCV): Confirmation Assay for Cherry-picked Compounds | shares compounds with HCV inhibitor | HCVcc-Cre infectious virus cell assay, luciferase, inhibition | Potency, µM (series often up to 41.8 µM), inactives show at the top dose activity, negative = inhibition, most hits filed as inhibitors | hit rate 78% among 640 | AID 720575, 2013; further: potency means the concentration at half of the fitted maximal effect; nearly all actives have a fitted effect of over 80% in size
# HCV host tox = qHTS Assay for Inhibitors of Hepatitis C Virus (HCV): Cytotoxicity Counterscreen for Cherry-picked Compounds; HCV host cell line cytotoxicity counterscreen; AID 720576, 2013; shares compounds with HCV inhibitor; Potency, µM (doses to about 41.8 µM), for inactives: at the top dose activity change, negative = cytotoxicity, usual class: inhibitors; hit rate 22% among 640;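 further: potency means the concentration at half of the fitted maximal effect; 44 h compound exposure; on the % scale 0 is the no-effect control and ±100 the full control effect; nearly all actives have a fitted effect of over 55% in size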
# Starred values were filed as active, the others as inactive; ? = inconclusive; nt = no result given. The list is not random: actives were taken first. Their share in the collection is about 15%. Unless noted, the call rests on the fitted dose curve; in most records, active means well fitted curve in the direction sought with a large enough effect; inconclusive means small, poorly fitted or top-dose-only effect, or another doubt; inactive means no such curve, though single readings can be large; an effect the other way counts as inactive or inconclusive.
SMILES,SARS PLP yeast,Pf growth 48h,Sm TGR inh,HCMV antiviral,HCV inhibitor,Pf growth 96h,HCV confirm,HCV host tox
COc1ccc(OC)c(NC(=O)Cn2c(CCC(=O)O)ccc2-c2cccs2)c1,nt,-13%,?,19,7%,?,nt,nt
CCc1ccc(Nc2ncc3c(n2)CC(c2ccc(OC)cc2)CC3=O)cc1 (configuration not stated),0%,?,11%,-64*,4µM*,-22%,?,-30%
CC(C)CN(C(=O)CCCOc1ccc(Cl)cc1Cl)c1c(N)n(Cc2ccccc2)c(=O)[nH]c1=O,-2%,12µM*,-3%,-36,?,?,11µM*,82%
Cc1ccc2sc(N(CCCN(C)C)C(=O)c3ccc(Br)s3)nc2c1C,-25%,?,9%,-15,7.1µM*,?,?,-28%
Cn1c(-c2ccsc2)c(-c2cccs2)c2cc(-c3ccc4cc[nH]c4c3)ccc21,0%,2.1µM*,-5%,?,1.1µM*,?,11µM*,-35%
Cc1cccc(Cn2c(O)c(N=NC(=S)Nc3ccccc3F)c3ccccc32)c1,4%,?,0%,-37,4µM*,0%,7.9µM*,?
CCOC(=O)c1c(C)nc2c3ccccc3ccn12,-16%,257%,0%,208,7.1µM*,21%,-23%,26%
CC1(C(=O)NCc2ccc(Cl)cc2)CCN1C(=O)Cc1ccc(Cl)cc1Cl (configuration not stated),nt,nt,nt,5,nt,nt,nt,nt
Cc1nc(SCC(=O)OC(C)(C)C)c2c3c(sc2n1)CCCC3,nt,nt,1%,-3,nt,nt,nt,nt
C/C(=N\NC(=O)C1COc2ccccc2O1)c1ccccn1 (configuration not stated),30%,2.6µM*,-5%,-102*,4.5µM*,2.6µM*,11µM*,?
COc1ccc(-n2c(SCC(=O)Nc3ccc4c(c3)OCO4)nc3c([nH]c4ccccc43)c2=O)cc1,nt,nt,5%,9,nt,nt,nt,nt
C=C(c1ccc(O)cc1)c1ccc(O)cc1,2%,-13%,30%,-15,8.9µM*,-7%,14µM*,42%
CCC(CO)Oc1cc(NCc2ccc(Cl)cc2Cl)c2ncn(C(C)C)c2c1 (configuration not stated),9%,nt,nt,9,?,nt,nt,nt
NC(=O)c1ncn([C@@H]2O[C@H](CNCc3ccc(-c4cc(C(F)(F)F)ccc4Cl)o3)[C@@H](O)[C@H]2O)n1,nt,nt,nt,3,3.2µM*,nt,-17%,0.025µM*
Cc1ccc(N2C(=O)/C(=C/c3ccco3)SC2=S)cc1,-15%,13%,-12%,5,0%,-20%,nt,nt
CC(C)CN1CCCC(N2CCN(c3cccc(Cl)c3)CC2)C1 (configuration not stated),nt,5%,9%,?,-22%,?,nt,nt
CSc1ccc(CN2CCC2(C)C(=O)NC2CCN(Cc3ccccc3)CC2)cc1 (configuration not stated),nt,nt,nt,-15,nt,nt,nt,nt
COc1ccccc1OCC(=O)N(Cc1ccco1)Cc1ccccc1F,nt,nt,-8%,7,nt,nt,nt,nt
S=C(NCc1ccccc1)Nc1cccc2cnccc12,-4%,21%,?,-87*,2µM*,7%,7µM*,10µM*
CCCOc1ccc(/C=N/Nc2cccc([N+](=O)[O-])c2)c(O)c1,-15%,?,-10%,?,?,?,28µM*,-30%
CCC(C)NC(=O)CSc1nc(-c2cccs2)cc(C(F)(F)F)n1 (configuration not stated),-3%,nt,0%,?,4.5µM*,5.2µM*,20µM*,-36%
